In PubChem BioAssay (Tox21):
“And” between values parts separate entries of the source, which are not always exact repeats. Equal entries are not always repeated. Results filed as inconclusive are left out. Entries that show only a call come without a potency. Some compounds were tested as several samples or in several runs, with calls that do not always agree. The source made the active and inactive calls. Calls come from the whole dose curve.

How the values were obtained:
[1] = target: Acetylcholinesterase (Homo sapiens) (UniProt P22303); assay: Acetylcholinesterase (AChE) small molecule antagonists: colormetric cell-based qHTS assay (AID 1347395); note: nearly all actives have a fitted effect of over 30% in size; note: potency is the fitted concentration of half-maximal effect
Chain of Acetylcholinesterase (Homo sapiens) (P22303 whole entry, looked up): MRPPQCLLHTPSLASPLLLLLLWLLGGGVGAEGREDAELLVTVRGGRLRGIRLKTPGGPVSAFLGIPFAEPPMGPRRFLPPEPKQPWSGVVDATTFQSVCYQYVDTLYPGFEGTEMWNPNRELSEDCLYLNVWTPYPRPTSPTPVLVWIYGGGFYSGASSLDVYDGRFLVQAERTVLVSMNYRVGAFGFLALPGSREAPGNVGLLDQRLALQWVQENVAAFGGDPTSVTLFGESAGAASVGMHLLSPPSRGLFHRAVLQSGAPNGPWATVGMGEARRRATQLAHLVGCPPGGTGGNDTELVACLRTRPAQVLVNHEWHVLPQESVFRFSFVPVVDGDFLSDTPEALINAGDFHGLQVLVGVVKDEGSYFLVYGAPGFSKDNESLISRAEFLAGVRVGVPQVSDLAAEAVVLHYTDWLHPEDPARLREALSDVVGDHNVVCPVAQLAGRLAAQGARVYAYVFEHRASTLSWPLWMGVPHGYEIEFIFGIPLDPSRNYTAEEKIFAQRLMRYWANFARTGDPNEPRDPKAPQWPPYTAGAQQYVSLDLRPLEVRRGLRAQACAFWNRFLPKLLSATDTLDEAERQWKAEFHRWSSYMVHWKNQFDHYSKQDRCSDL
In short: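 Colorimetric read-out: DTNB detects thiocholine released when cellular AChE in SH-SY5Y cells hydrolyses acetylthiocholine. Cells attached overnight, received compound for 30 min at 37 C, then substrate mix for 90 min at 37 C.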

[2] = target: Acetylcholinesterase (Homo sapiens) (UniProt P22303); assay: Acetylcholinesterase (AChE) small molecule antagonists: enzyme-based qHTS assay (AID 1347397); conditions: Potency: AChE enzyme activity inhibition; outcome: AChE enzyme activity inhibition; note: nearly all actives have a fitted effect of over 55% in size; note: potency is the fitted concentration of half-maximal effect
In short: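 First, recombinant human AChE (50 mU/mL as dispensed) received test compound or DMSO. Second, plates stood 30 min at room temperature. Third, DTNB and acetylthiocholine were added, followed by 10 min at room temperature and colorimetric detection.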

[3] = target: Acetylcholinesterase (Homo sapiens) (UniProt P22303); assay: Acetylcholinesterase (AChE) small molecule antagonists: fluorescence cell-based qHTS assay (AID 1347398); conditions: Potency: AChE activity; outcome: AChE activity; note: nearly all actives have a fitted effect of over 50% in size; note: potency is the fitted concentration of half-maximal effect
In short: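 Homogeneous quantitative HTS format. SH-SY5Y cells seeded at 2,000 per well settle overnight at 37 C. Compound pretreatment runs 30 min (37 C, 5% CO2); substrate/probe mix then reacts 40 min at RT before reading 490/520 nm.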

[4] = target: Acetylcholinesterase (Homo sapiens) (UniProt P22303); assay: Acetylcholinesterase (AChE) small molecule antagonists: enzyme-based qHTS assay with human liver microsomes (AID 1347399); conditions: Potency: qHTS inhibition; outcome: qHTS inhibition; note: nearly all actives have a fitted effect of over 60% in size
In short: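 Recombinant human AChE (50 mU/mL in the enzyme mix) and human liver microsomes (0.25 mg/mL final) were preincubated with compound and NADPH (0.25 mg/mL final) for 30 min at 37 C. Acetylthiocholine/DTNB was then added; thiocholine was read colorimetrically after 10 min at room temperature.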

Compound | Potency [1] | Potency [2] | Potency [3] | Potency [4] | activity, negative = inhibition [1] | activity change, negative = inhibition [2] | activity change, negative = inhibition [3] | activity change, negative = inhibition [4]
O=c1cc(-c2ccccc2)oc2cc(O)cc(O)c12 | inactive | inactive | inactive | inactive | – | – | – | –
O=C(O)C[C@H](O)C[C@H](O)/C=C/c1c(C2CC2)nc2ccccc2c1-c1ccc(F)cc1 | – | – | – | – | -0.67% [at 23.6 µM] (inactive) | -2.86% [at 23.6 µM] (inactive) | 8.09% [at 23.8 µM] (inactive) | -1.12% [at 23.6 µM] (inactive)
CC(CCc1ccccc1)NCC(O)c1ccc(O)c(C(N)=O)c1 (stereo not given) | inactive | inactive | inactive | inactive | – | – | – | –
OCCCCCCCCCCCCBr | inactive | inactive | inactive | inactive | – | – | – | –
CC(=O)CC(=O)Nc1ccc(C)cc1C | inactive | inactive | inactive | inactive | – | – | – | –
CCc1ccc(O)cc1 | inactive | inactive | inactive | inactive | – | – | – | –
O=[N+]([O-])c1cc(N(CCO)CCO)ccc1NCCO | inactive | inactive | inactive | inactive | – | – | – | –
CC(=O)c1ccccn1 | inactive | inactive | inactive | inactive | – | – | – | –
O=C1Nc2ccc([N+](=O)[O-])cc2C1=O | inactive | inactive | inactive | inactive | – | – | – | –
C=CC(C)CCC=C(C)C (stereo not given) | inactive | inactive | inactive | inactive | – | – | – | –
O=C1C=CC(=O)O1 | inactive | inactive | inactive | inactive | – | – | – | –
COC(=O)[C@H]1[C@H]2C[C@@H]3c4[nH]c5cc(OC)ccc5c4CCN3C[C@H]2C[C@@H](OC(=O)c2cc(OC)c(OC)c(OC)c2)[C@@H]1OC | inactive | inactive | inactive | inactive | – | – | – | –
CCCC(O)C(CC)CO (stereo not given) | inactive | inactive | inactive | inactive | – | – | – | –
CCCCCC#CC(=O)OC | inactive | inactive | inactive | inactive | – | – | – | –
CC(C)(C)NCC(O)COc1ccccc1OCC1CCCO1 (stereo not given) | inactive | inactive | inactive | inactive | – | – | – | –
CCc1cccc2c3c([nH]c12)C(CC)(CC(=O)O)OCC3 (stereo not given) | inactive | inactive | inactive | inactive | – | – | – | –
Cc1cccc(C(=O)O)c1[N+](=O)[O-] | inactive | inactive | inactive | inactive | – | – | – | –
Cc1cccc2c1ccc1ccccc12 | inactive | inactive | inactive | inactive | – | – | – | –
CC(=O)N[C@@H](CCC(N)=O)C(=O)O | inactive | inactive | inactive | inactive | – | – | – | –
CN1CCN(c2c(F)cc3c(=O)c(C(=O)O)cn(CCF)c3c2F)CC1 | inactive | inactive | inactive | inactive | – | – | – | –

Compound | Potency [1] | Potency [2] | Potency [3] | Potency [4] | activity, negative = inhibition [1] | activity change, negative = inhibition [2] | activity change, negative = inhibition [3] | activity change, negative = inhibition [4]
CCOC(=O)CCCCCCCCC(=O)OCC | inactive | inactive | inactive | inactive | – | – | – | –
O=C(O)/C=C/c1cnc[nH]1 | inactive | inactive | inactive | inactive | – | – | – | –
COc1ccccc1OC(=O)Oc1ccccc1OC | inactive | inactive | inactive | inactive | – | – | – | –
Cc1cc2c(cc1S(N)(=O)=O)S(=O)(=O)CCC2 | 17.4 µM (active) | inactive | inactive | inactive | – | – | – | –
CC(C)(c1ccccc1)c1ccc(Nc2ccc(C(C)(C)c3ccccc3)cc2)cc1 | inactive | inactive | inactive | inactive | – | – | – | –
C/C=C/C=C/CCCCCCCO | inactive | inactive | inactive | inactive | – | – | – | –
ClC/C=C\CCl | inactive | inactive | inactive | inactive | – | – | – | –
CCOCCO | inactive | inactive | inactive | inactive | – | – | – | –
Cc1occc1SSc1ccoc1C | inactive | inactive | inactive | inactive | – | – | – | –
CCCCCCCCCCCCCCCC(=O)OC(C)C | inactive | inactive | inactive | inactive | – | – | – | –
CCCCCCCCCCCCCC[N+](C)(C)Cc1ccccc1 | 64.3 µM (active) and inactive | 64.3 µM (active) | 36.2 µM (active) and 30.9 µM (active) and 15.8 mM (active) | inactive | – | – | – | –
CCCn1cnc2c1c(=O)n(CCCCC(C)=O)c(=O)n2C | inactive | inactive | inactive | inactive | – | – | – | –
Nc1ccc(O)c(N)c1 | inactive | inactive | inactive | inactive | – | – | – | –
O=C(O)CCCC(=O)O | 6.21 µM (active) and inactive | inactive | inactive | inactive | – | – | – | –
COc1ccc(C(=O)N2CCN(CC(=O)N3CCOCC3)CC2)cc1 | inactive | inactive | inactive | inactive | – | – | – | –
C[C@@H]1C[C@H]2[C@@H]3CCC4=CC(=O)C=C[C@]4(C)[C@@]3(F)[C@@H](O)C[C@]2(C)[C@@]1(O)C(=O)COP(=O)(O)O | inactive | inactive | inactive | inactive | – | – | – | –
CCCCCOc1ccc(C2SC(=O)NC2=O)cc1OCC (stereo not given) | inactive | inactive | inactive | inactive | – | – | – | –
C=COC(=O)C(C)(CC)CCC(C)C (stereo not given) | inactive | inactive | inactive | inactive | – | – | – | –
CCCCCCCCCCCCCCCBr | inactive | inactive | inactive | inactive | – | – | – | –
O=C(O)CP(=O)(O)O | inactive | inactive | inactive | inactive | – | – | – | –

Compound | Potency [1] | Potency [2] | Potency [3] | Potency [4] | activity, negative = inhibition [1] | activity change, negative = inhibition [2] | activity change, negative = inhibition [3] | activity change, negative = inhibition [4]
CC1=CC(=O)CCC1 | inactive | inactive | inactive | inactive | – | – | – | –
O=C(O)c1ccccc1C(=O)O | inactive | inactive | inactive | inactive | – | – | – | –
c1ccc2c(c1)Cc1ccccc1-2 | inactive | inactive | inactive | inactive | – | – | – | –
CCOc1cc(OCC)c(C(=O)CCC(=O)O)cc1OCC | inactive | inactive | inactive | inactive | – | – | – | –
CSc1ccc2c(c1)N(CCC1CCCCN1C)c1ccccc1S2 (stereo not given) | 70.7 µM (active) | 79.3 µM (active) and inactive | 31.6 µM (active) | inactive | – | – | – | –
Oc1ccc(-c2ccccc2)c(Cl)c1 | inactive | inactive | inactive | inactive | – | – | – | –
CCN(CC)CC1CCCCN1CC(=O)N1c2ccccc2C(=O)Nc2cccnc21 (stereo not given) | inactive | inactive | inactive | inactive | – | – | – | –
CC1CC(C)C(=O)C1=O (stereo not given) | inactive | inactive | inactive | inactive | – | – | – | –
Nc1nc(Cl)cc(Cl)n1 | inactive | inactive | inactive | inactive | – | – | – | –
CN(C)Cc1cc(C(C)(C)C)c(O)c(C(C)(C)C)c1 | inactive | inactive | inactive | inactive | – | – | – | –
O=C1c2ccccc2C(=O)C1c1ccc2cc(S(=O)(=O)O)cc(S(=O)(=O)O)c2n1 | inactive | inactive | inactive | inactive | – | – | – | –
C/C=C1/CC2C=CC1C2 (stereo not given) | inactive | inactive | inactive | inactive | – | – | – | –
CCO[Si](CC(C)C)(OCC)OCC | inactive | inactive | inactive | inactive | – | – | – | –
CCCCCCCC1CCCC1=O (stereo not given) | inactive | inactive | inactive | inactive | – | – | – | –
OC1(c2ccc(Cl)c(C(F)(F)F)c2)CCN(CCCC(c2ccc(F)cc2)c2ccc(F)cc2)CC1 | inactive | inactive | inactive | inactive | – | – | – | –
O=C(OCCCCCCOC(=O)c1ccccc1)c1ccccc1 | inactive | inactive | inactive | inactive | – | – | – | –
c1ccc(COCc2ccccc2)cc1 | inactive | inactive | inactive | inactive | – | – | – | –
Brc1cc(Oc2cc(Br)c(Br)c(Br)c2Br)c(Br)c(Br)c1Br | inactive | inactive | inactive | inactive | – | – | – | –
CC(CCO)CCc1ccccc1 (stereo not given) | inactive | inactive | inactive | inactive | – | – | – | –
CC(C)CC(C)CC(C)CC(C)COC(=O)c1ccccc1C(=O)OCC(C)CC(C)CC(C)CC(C)C (stereo not given) | inactive | inactive | inactive | inactive | – | – | – | –
